Laboratory results taken from PubChem BioAssay (NCATS).
Records with an inconclusive call do not appear. Where a call stands in place of a potency, no number is given. Active and inactive are the calls of the source. Unless noted, calls come from the whole dose curve; as a rule, active = well fitted curve in the direction sought with a large enough effect; inconclusive = small, poorly fitted or top-dose-only effect, or another doubt; inactive = no such curve, though single readings can be large; an effect the other way counts as inactive or inconclusive.

Columns and labels:
[1] = qHTS for differential inhibitors of proliferation of Plasmodium falciparum line HB3 (AID 1886); settings: Potency: Plasmodium falciparum HB3 proliferation inhibition;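 note: parasites grown with compound for 72 h before SYBR Green readout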; note: potency is the fitted concentration of half-maximal effect
[2] = biological target: Ferritin light chain (Equus caballus) (UniProt P02791); test: qHTS Validation Assay for Identification of Novel General Anesthetics (AID 2323); note: series mostly up to about 77 µM
Sequence of Ferritin light chain (Equus caballus) (P02791 2-175 limits assumed): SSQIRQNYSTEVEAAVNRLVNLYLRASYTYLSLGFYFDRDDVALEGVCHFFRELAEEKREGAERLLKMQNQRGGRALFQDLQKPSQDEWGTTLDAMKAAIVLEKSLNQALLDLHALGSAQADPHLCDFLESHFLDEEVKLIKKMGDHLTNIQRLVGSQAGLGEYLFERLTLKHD
Summary of the method: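 Apoferritin from horse spleen (10 uM) was mixed with 1-aminoanthracene at 50% saturation in PBS, then compounds were added. After 10 min at room temperature, fluorescence was read (ex 380 nm, em 535 nm) and normalized to free-probe and complex controls.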

[3] = biological target: ATP-dependent DNA helicase Q1 (Homo sapiens) (UniProt P46063); test: qHTS Validation Assay for Inhibitors of RecQ-Like Dna Helicase 1 (RECQ1) (AID 2353); note: potency is the fitted concentration of half-maximal effect
Sequence of ATP-dependent DNA helicase Q1 (Homo sapiens) (P46063 whole entry, looked up): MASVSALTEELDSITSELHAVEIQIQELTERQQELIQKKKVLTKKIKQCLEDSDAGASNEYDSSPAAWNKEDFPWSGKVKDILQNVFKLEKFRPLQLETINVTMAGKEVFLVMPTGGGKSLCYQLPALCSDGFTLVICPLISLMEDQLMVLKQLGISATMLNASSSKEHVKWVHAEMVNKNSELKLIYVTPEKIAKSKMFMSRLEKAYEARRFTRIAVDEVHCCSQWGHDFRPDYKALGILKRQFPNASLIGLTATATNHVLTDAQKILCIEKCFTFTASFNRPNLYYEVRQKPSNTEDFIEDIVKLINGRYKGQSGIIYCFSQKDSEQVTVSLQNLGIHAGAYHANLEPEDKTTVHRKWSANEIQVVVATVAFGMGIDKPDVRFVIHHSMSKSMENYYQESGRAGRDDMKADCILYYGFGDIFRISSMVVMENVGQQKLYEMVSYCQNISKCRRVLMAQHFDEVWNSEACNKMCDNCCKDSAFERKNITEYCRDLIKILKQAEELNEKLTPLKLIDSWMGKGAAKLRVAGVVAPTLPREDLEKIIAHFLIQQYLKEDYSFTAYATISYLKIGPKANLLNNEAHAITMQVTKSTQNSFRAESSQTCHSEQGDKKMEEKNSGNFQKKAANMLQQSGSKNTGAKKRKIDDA
Summary of the method: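 RECQ1T1 50 nM; forked duplex (20 bp + 30-nt ss tails) 200 nM, ATP 2 mM final; pH 8.0, 2 mM MgCl2, 2.5 ug/ml poly(dI-dC); 15 min compound preincubation; discontinuous kinetic read over 2 h at RT.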

[4] = Cytometric Cell-Based qHTS for Inhibitors of the mTORC1 Signaling Pathway in MEF (Tsc2-/-, p53-/-) Cells (AID 2660);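 note: Tsc2 and p53 null MEFs carrying empty vector with compound for 24 h; percent of cells above a phospho-rpS6 to PI ratio cutoff in each well; series mostly up to about 38 µM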
Summary of the method: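 Cells are plated, treated with compound for 24 hrs at 37 degree Celsius, then fixed, blocked and immunostained for phospho-rpS6 Ser235/236. Propidium iodide counterstain follows. Per-well % positive cells is derived from the PI-normalized phospho-S6 signal.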

[5] = High Content Imaging Cell-Based qHTS for Inhibitors of the mTORC1 Signaling Pathway in MEF (Tsc2-/-, p53-/-) Cells (AID 2666);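 note: percent of cells scored positive for phospho-rpS6 Ser235/236 immunostaining by imaging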
Summary of the method: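 Tsc2-/-, p53-/- MEFs (empty-vector stable) grown in DMEM + 10% FBS were exposed to compounds for 24 hrs at 37 degree Celsius, fixed, and stained with Alexa-488 anti-phospho-rpS6 Ser235/236 plus Hoechst. Imaging gave the percentage of positive cells per well.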

[6] = High Content Imaging Cell-Based qHTS for Inhibitors of the mTORC1 Signaling Pathway in MEF Cells (AID 2667); note: potency is the fitted concentration of half-maximal effect
Summary of the method: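 Tsc2-/-, p53-/- MEFs stably re-expressing WT Tsc2, grown in DMEM + 10% FBS, were treated with compounds for 24 hrs at 37 degree Celsius, fixed, and stained with Alexa-488 phospho-rpS6 Ser235/236 antibody plus Hoechst; results given as % positive cells.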

[7] = biological target: Ubiquitin carboxyl-terminal hydrolase 2 (Homo sapiens) (UniProt O75604); test: qHTS Validation Assay for Inhibitors of Ubiquitin-specific Protease USP2a Using CHOP2 as the Reporter (AID 463106)
Summary of the method: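 Readout was coupled fluorescence (Ex 485/Em 531 nm), read 60 min after adding 25 nM final Ub-CHOP2 and 25 nM reporter substrate. Beforehand, 10 nM final USP2 core had 30 min at RT with compound in pH 8.0 buffer. Curves were fitted after normalization to NEM and flagged for artifacts using time-zero reads.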

[8] = biological target: DNA polymerase III PolC-type (Bacillus subtilis (strain 168)) (UniProt P13267); test: qHTS Validation Assay for the Inhibitors of DNA Replication in Gram-Positive Bacteria (AID 485295);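 note: reconstituted holoenzyme with PolC plus beta clamp SSB and primase; PicoGreen fluorescence of double-stranded DNA made on primed circular M13 template; series mostly up to about 57 µM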
Sequence of DNA polymerase III PolC-type (Bacillus subtilis (strain 168)) (P13267 whole entry, looked up): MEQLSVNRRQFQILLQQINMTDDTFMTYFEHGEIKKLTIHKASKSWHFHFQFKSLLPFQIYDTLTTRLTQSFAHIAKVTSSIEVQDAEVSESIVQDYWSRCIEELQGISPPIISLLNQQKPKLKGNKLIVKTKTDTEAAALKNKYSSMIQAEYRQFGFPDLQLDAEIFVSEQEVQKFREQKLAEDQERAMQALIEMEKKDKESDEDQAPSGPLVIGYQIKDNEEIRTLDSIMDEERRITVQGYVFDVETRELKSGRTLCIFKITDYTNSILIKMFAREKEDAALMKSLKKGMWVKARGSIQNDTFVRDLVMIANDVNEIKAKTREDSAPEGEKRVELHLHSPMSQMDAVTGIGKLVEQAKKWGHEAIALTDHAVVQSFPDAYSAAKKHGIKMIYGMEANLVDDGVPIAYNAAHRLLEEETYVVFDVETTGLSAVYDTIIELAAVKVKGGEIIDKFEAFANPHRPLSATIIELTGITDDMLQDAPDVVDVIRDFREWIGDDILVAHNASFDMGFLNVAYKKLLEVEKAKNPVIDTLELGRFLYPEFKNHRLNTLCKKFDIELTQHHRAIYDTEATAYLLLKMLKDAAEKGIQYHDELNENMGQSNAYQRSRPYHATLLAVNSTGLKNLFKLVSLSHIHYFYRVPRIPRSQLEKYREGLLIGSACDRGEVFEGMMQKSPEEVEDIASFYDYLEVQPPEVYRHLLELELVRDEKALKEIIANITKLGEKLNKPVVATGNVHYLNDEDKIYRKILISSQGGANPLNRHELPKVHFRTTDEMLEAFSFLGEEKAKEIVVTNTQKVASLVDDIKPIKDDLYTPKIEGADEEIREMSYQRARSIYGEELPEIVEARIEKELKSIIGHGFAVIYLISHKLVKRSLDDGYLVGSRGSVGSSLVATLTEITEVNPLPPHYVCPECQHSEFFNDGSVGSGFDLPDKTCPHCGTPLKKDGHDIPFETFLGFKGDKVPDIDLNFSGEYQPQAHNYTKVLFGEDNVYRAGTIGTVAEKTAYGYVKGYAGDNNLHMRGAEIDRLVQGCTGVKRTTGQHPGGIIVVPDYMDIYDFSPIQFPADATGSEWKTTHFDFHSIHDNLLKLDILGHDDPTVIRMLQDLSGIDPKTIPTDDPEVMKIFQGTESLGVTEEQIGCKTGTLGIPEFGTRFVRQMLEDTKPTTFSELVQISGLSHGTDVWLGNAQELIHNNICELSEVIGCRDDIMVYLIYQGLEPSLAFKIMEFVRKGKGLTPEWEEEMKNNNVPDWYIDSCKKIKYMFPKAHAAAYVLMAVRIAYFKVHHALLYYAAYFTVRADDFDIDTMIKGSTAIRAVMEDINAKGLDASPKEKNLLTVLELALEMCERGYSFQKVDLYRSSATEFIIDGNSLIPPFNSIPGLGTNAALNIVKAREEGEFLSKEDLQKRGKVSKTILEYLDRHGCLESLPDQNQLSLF
Summary of the method: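 Primed replication of single-stranded M13Gori by a four-protein B. subtilis holoenzyme is measured at room temperature. Double-stranded product is quantified by PicoGreen fluorescence after an EDTA stop; inhibition is scaled between DMSO and EDTA controls.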

[9] = biological target: Tumor susceptibility gene 101 protein (Homo sapiens) (UniProt Q99816); test: qHTS Validation Assay for Iinhibitors of HIV-1 Budding by Blocking the Interaction of PTAP/TSG101 (AID 485342; calls by dose curve)
Sequence of Tumor susceptibility gene 101 protein (Homo sapiens) (Q99816 whole entry, looked up, the tested form may be a part): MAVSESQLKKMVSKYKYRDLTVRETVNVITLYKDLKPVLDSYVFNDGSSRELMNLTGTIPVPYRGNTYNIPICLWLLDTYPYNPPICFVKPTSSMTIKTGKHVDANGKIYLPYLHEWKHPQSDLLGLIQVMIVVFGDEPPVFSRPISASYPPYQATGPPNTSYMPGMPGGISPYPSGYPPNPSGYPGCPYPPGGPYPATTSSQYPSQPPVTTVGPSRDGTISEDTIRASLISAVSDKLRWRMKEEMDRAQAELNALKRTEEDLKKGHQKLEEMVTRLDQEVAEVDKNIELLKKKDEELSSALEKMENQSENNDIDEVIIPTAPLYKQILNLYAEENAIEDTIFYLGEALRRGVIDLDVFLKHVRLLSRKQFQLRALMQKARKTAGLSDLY
Summary of the method: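 Fluorescence anisotropy measured PTAP-Tsg101 interaction. Final concentrations were 10 uM protein domain and 50 nM labeled peptide, equilibrated 20 min at room temperature.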

[10] = biological target: Beta-2 adrenergic receptor (Homo sapiens) (UniProt P07550); test: qHTS validation assay of beta-arrestin-biased ligands of beta2-adrenergic receptor (AID 485366)
Sequence of Beta-2 adrenergic receptor (Homo sapiens) (P07550 whole entry, looked up): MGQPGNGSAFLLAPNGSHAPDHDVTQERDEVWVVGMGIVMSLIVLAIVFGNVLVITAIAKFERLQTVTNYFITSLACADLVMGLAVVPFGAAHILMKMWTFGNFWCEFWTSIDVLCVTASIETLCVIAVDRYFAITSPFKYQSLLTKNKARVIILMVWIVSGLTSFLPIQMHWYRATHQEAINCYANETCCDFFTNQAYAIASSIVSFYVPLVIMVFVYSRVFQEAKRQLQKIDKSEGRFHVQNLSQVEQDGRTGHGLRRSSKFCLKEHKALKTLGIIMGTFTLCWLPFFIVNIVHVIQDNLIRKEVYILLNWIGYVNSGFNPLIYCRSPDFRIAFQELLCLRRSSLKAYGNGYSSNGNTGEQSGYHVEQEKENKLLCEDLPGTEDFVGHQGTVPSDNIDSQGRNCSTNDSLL
Summary of the method: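 Compound series up to 46 microM applied to beta2-AR/beta-arrestin Tango cells, 18 hr, 37 degrees C, 5% CO2. Read-out: tTA-driven luciferase luminescence, converted to %Activity; concentration-response curves assigned curve classes.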

[11] = biological target: ATP-dependent 6-phosphofructokinase (Trypanosoma brucei brucei) (UniProt O15648); test: qHTS Validation Assay to Find Inhibitors of T. brucei phosphofructokinase (AID 485368); note: potency is the fitted concentration of half-maximal effect
Sequence of ATP-dependent 6-phosphofructokinase (Trypanosoma brucei brucei) (O15648 whole entry, looked up): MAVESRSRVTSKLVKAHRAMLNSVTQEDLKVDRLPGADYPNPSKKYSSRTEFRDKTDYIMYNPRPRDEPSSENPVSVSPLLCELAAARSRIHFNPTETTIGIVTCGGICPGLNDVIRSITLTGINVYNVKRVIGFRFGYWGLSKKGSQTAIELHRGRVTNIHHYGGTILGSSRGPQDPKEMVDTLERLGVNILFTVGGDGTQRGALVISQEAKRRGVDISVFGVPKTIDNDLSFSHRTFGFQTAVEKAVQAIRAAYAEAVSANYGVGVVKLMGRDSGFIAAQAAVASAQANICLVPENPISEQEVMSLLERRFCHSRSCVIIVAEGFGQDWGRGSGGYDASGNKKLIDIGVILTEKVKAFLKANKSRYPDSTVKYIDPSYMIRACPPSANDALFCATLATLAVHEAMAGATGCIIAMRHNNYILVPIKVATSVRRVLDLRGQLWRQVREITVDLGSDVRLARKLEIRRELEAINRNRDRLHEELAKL
Summary of the method: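 qHTS format, up to 57 uM. PFK 1.25 nM; F6P 0.5 mM; ATP 0.1 mM; 5 mM MgCl2, 0.01% Tween20, 0.1% BSA; 0.1 M TEA pH 8.0; 45 min RT; ADP-Glo readout; no-enzyme control = full inhibition.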

[12] = qHTS Assay for Modulators of Human Peripheral Myelin Protein 22 (PMP22) Expression/Activity (AID 1967; active = well fitted curve in the direction sought with a large enough effect in the signal ratio; the % refers to the signal ratio)
Summary of the method: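 Quantitative HTS in a mouse Schwann cell line expressing dual click beetle luciferases: Pmp22 promoter (green) and control EF-alpha promoter (red). After 24h treatment, corrected green/red signal ratio gave %Activity relative to untreated cells.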

[13] = biological target: RecQ-like DNA helicase BLM (Homo sapiens) (UniProt P54132); test: qHTS Validation Assay for Inhibitors of Bloom's syndrome helicase (BLM) (AID 2364); note: potency is the fitted concentration of half-maximal effect
Sequence of RecQ-like DNA helicase BLM (Homo sapiens) (P54132 whole entry, looked up): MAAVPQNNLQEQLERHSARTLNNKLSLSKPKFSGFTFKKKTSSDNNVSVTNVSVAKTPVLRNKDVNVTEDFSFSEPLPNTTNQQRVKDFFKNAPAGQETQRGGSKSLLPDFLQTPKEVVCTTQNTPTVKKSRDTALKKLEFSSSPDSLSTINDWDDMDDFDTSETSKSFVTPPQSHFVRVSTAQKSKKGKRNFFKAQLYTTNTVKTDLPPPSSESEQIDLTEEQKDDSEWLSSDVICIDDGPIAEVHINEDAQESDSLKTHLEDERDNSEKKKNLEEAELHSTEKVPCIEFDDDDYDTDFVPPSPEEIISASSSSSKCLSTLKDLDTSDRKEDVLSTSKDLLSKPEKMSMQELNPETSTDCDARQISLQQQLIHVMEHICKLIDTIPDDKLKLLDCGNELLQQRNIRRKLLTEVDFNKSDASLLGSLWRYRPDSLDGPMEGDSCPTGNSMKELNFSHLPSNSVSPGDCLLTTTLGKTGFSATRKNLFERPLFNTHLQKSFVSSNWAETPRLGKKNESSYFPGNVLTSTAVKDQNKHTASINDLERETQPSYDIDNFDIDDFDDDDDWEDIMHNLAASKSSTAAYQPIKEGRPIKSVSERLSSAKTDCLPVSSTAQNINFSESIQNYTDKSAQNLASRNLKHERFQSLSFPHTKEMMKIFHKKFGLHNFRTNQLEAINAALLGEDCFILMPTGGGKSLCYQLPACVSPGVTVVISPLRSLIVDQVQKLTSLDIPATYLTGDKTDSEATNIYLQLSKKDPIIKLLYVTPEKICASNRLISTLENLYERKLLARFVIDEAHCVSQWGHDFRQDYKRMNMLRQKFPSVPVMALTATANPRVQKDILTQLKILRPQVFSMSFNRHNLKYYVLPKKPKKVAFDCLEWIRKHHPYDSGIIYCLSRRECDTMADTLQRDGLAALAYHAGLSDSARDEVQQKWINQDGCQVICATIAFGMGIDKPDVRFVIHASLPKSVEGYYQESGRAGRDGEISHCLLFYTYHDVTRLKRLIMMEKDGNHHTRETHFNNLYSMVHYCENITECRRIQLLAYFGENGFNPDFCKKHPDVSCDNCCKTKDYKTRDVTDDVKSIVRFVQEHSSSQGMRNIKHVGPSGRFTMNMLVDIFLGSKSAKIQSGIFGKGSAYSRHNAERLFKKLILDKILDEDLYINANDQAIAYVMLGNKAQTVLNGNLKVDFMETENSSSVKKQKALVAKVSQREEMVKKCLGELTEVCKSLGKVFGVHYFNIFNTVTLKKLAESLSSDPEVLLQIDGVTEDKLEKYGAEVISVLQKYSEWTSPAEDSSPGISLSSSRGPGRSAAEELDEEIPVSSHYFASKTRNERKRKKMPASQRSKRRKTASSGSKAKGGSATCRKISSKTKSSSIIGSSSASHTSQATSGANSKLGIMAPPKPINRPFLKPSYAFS
Summary of the method: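 Forked 20-bp duplex substrate (200 nM, TAMRA/BHQ-2) plus 2 mM ATP added after 15 min compound preincubation with 50 nM enzyme, pH 8.0, poly(dI-dC) 2.5 ug/ml. Strand separation followed by fluorescence (525/598 nm) over 2 h, normalized to enzyme-free and DMSO controls.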

[14] = Cytometry Cell-Based qHTS for Inhibitors of the mTORC1 Signaling Pathway in MEF cells (AID 2668);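 note: Tsc2-/- p53-/- mouse embryonic fibroblasts stably re-expressing wild-type Tsc2; percent cells positive for phospho-rpS6 Ser235/236 relative to propidium iodide stain; series mostly up to about 38 µM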
Summary of the method: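 Pathway inhibition in WT Tsc2-rescued Tsc2-/-, p53-/- MEFs is measured as the Alexa-488 phospho-rpS6 to propidium iodide intensity ratio after 24 hrs of compound at 37 degree Celsius. PI-stained cell number gives viability.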

[15] = Validation screen for small molecules that induce DNA re-replication in MCF 10A normal breast cells (AID 463097); note: nearly all actives have a fitted effect of over 60% in size; note: potency is the fitted concentration of half-maximal effect
Summary of the method: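 DNA re-replication was detected as a rise in nuclei with elevated Hoechst fluorescence after a 48 hr compound exposure of MCF 10A cells at 37 C.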

[16] = qHTS Validation Assay to Find Inhibitors of Chronic Active B-Cell Receptor Signaling (AID 485345; active = well fitted curve in the direction sought with a large enough effect in the main read-out, with a control signal flat, not every such curve was filed as active)
Summary of the method: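 Read-out: ratio of filter-corrected green (IkappaBalpha fusion) to red (native) luciferase signal in doxycycline-induced TMD8 cells after 4 h at 37C. Titration spanned 46 uM–3 nM; Data were normalised to basal cells and 10 uM MG-132 wells.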

[17] = qHTS Assay for Identification of Small Molecule Inducers of Hypoxia Response (AID 2120; active = well fitted curve in the direction sought with a large enough effect in the signal ratio, with a control signal flat, not every such curve was filed as active; the % refers to the signal ratio)
Summary of the method: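 Cell-based qHTS for reporter induction: hypoxia response element controlled beta-lactamase in ME-180 cells. Compounds incubated 17 h at 37 degrees C; activity from blue/green (460/530 nm) ratio, inducers ranked by AC50.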

[18] = Quantitative high throughput screen for delayed death inhibitors of the malarial parasite plastid, 96 hour incubation (AID 488745); note: nearly all actives have a fitted effect of over 70% in size; note: potency is the fitted concentration of half-maximal effect
Summary of the method: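 Readout is firefly luciferase luminescence from an integrated reporter in P. falciparum; lower signal marks inhibited growth. Cultures at 2% hematocrit and 0.1% parasitemia were treated with compound across two generations (96 h, 37 C, 5% CO2).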

COc1ccc(NC(=O)/C=C/c2ccc(Cl)cc2)cc1
Potency [1]: 12.6 µM (active) | Potency [2]: inactive | Potency [3]: inactive | outcome [4]: inactive | Potency [5]: inactive | Potency [6]: inactive | Potency [7]: inactive | Potency [8]: inactive | outcome [9]: inactive | outcome [10]: inactive | Potency [11]: inactive

NO
outcome [12]: inactive | Potency [2]: inactive | Potency [3]: inactive | Potency [13]: inactive | outcome [4]: inactive | Potency [5]: inactive | Potency [6]: inactive | Potency [14]: inactive | Potency [15]: inactive | Potency [7]: inactive | Potency [8]: inactive | outcome [9]: inactive | outcome [16]: inactive | outcome [10]: inactive

Nc1ccn([C@@H]2O[C@H](CO)[C@@H](O)[C@@H]2O)c(=O)n1
Potency [1]: inactive | Potency [3]: inactive | Potency [13]: inactive

O=C(O)c1cc(O)c(O)c(O)c1
outcome [17]: inactive

O=c1[nH]c2ccccc2n1CCCN1CCN(C(c2ccccc2)c2ccccc2)CC1
Potency [1]: 14.1 µM (active) | Potency [3]: inactive | Potency [15]: inactive | Potency [18]: inactive

NCCO
outcome [17]: inactive

C#CCN1C(C)=C(C(=O)OC)C(c2cccc([N+](=O)[O-])c2)C(C(=O)OCC)=C1C (stereo not drawn)
Potency [1]: 7.94 µM (active) | Potency [3]: inactive | outcome [4]: inactive | Potency [5]: inactive | Potency [6]: inactive | Potency [14]: inactive | Potency [7]: inactive | Potency [8]: inactive | outcome [9]: inactive | outcome [10]: inactive | Potency [11]: inactive | Potency [18]: 8.28 µM (active)

CC(C)(C=O)Cc1cc(C(C)(C)C)c(O)c(C(C)(C)C)c1
Potency [1]: inactive | Potency [3]: inactive | outcome [4]: inactive | Potency [5]: inactive | Potency [6]: inactive | Potency [14]: inactive | Potency [15]: inactive | Potency [7]: inactive | Potency [8]: inactive | outcome [9]: inactive | outcome [10]: inactive | Potency [11]: inactive | Potency [18]: inactive

CCCCCCCC/C=C\CCCCCCCC(=O)NCCO
Potency [1]: 4.47 µM (active) | Potency [3]: inactive | outcome [4]: inactive | Potency [5]: inactive | Potency [6]: inactive | Potency [7]: inactive | Potency [8]: inactive | outcome [9]: inactive | outcome [16]: inactive | outcome [10]: inactive | Potency [11]: inactive | Potency [18]: 2.94 µM (active)

CCCCCC(O)c1cccc(OCc2ccc3ccccc3n2)c1 (stereo not drawn)
Potency [1]: 12.6 µM (active) | Potency [3]: inactive | Potency [5]: inactive | Potency [6]: inactive | Potency [14]: inactive | Potency [7]: inactive | Potency [8]: inactive | outcome [9]: inactive | outcome [10]: inactive

N#C/C(=C\c1ccc(O)c(O)c1)C(=O)NCc1ccccc1
Potency [1]: 11.2 µM (active) | Potency [3]: inactive | outcome [4]: inactive | Potency [5]: inactive | Potency [6]: inactive | Potency [15]: 8.91 µM (active) | Potency [7]: inactive | outcome [9]: inactive | outcome [10]: inactive | Potency [11]: 13.5 µM (active) | Potency [18]: inactive

COc1ccccc1CNCCCCCCNCCCCCCCCNCCCCCCNCc1ccccc1OC
Potency [1]: 2 µM (active) | Potency [2]: inactive | Potency [13]: 17.8 µM (active) | outcome [4]: inactive | Potency [5]: inactive | Potency [6]: inactive | Potency [14]: inactive | Potency [15]: inactive | Potency [7]: inactive | Potency [8]: inactive | outcome [9]: inactive | outcome [16]: inactive | outcome [10]: inactive | Potency [18]: 1.04 µM (active)

O=C(/C=C/c1ccc(O)c(O)c1)OCCc1ccccc1
Potency [1]: 10 µM (active) | Potency [2]: inactive | Potency [3]: inactive | Potency [5]: inactive | Potency [7]: inactive | outcome [9]: inactive | outcome [10]: inactive

O=C1C(SCCO)=C(SCCO)C(=O)c2ccccc21
Potency [1]: 2 µM (active) | Potency [3]: inactive | Potency [13]: 28.2 µM (active) | outcome [4]: inactive | Potency [5]: inactive | Potency [6]: 3.69 µM (active) | Potency [15]: 3.98 µM (active) | Potency [7]: inactive | Potency [8]: inactive | outcome [9]: inactive | outcome [10]: inactive | Potency [11]: 12 µM (active)

CCCCCCCCCCCCCCCCCC(=O)OC(CC(=O)O)C[N+](C)(C)C (stereo not drawn)
Potency [1]: inactive | Potency [3]: inactive | Potency [13]: inactive | outcome [4]: inactive | Potency [5]: inactive | Potency [6]: inactive | Potency [14]: inactive | Potency [7]: inactive | outcome [9]: inactive | outcome [10]: inactive

NC(N)=NC(=O)c1nc(Cl)c(N2CCCCCC2)nc1N
Potency [1]: 7.94 µM (active) | Potency [3]: inactive | Potency [13]: inactive | outcome [4]: inactive | Potency [5]: inactive | Potency [6]: inactive | Potency [14]: inactive | Potency [15]: inactive | Potency [7]: inactive | Potency [8]: inactive | outcome [9]: inactive | outcome [16]: inactive | outcome [10]: inactive

N#C/C(=C\c1ccc(O)c(O)c1)C(=O)NCCCc1ccccc1
Potency [1]: 12.6 µM (active) | Potency [3]: inactive | outcome [4]: inactive | Potency [5]: inactive | Potency [7]: inactive | outcome [9]: inactive | outcome [10]: inactive

N#C/C(=C\c1c[nH]c2ccccc12)C(=O)c1ccc(O)c(O)c1
Potency [1]: 12.6 µM (active) | Potency [3]: 8.91 µM (active) | Potency [13]: 11.2 µM (active) | outcome [4]: inactive | Potency [6]: inactive | Potency [15]: inactive | Potency [7]: inactive | outcome [9]: inactive | outcome [10]: inactive | Potency [18]: inactive

COc1cc2c(CCNC(C)=O)c[nH]c2cc1Cl
outcome [12]: inactive | Potency [2]: inactive | Potency [3]: inactive | outcome [4]: inactive | Potency [5]: inactive | Potency [6]: inactive | Potency [14]: inactive | Potency [15]: inactive | Potency [7]: inactive | Potency [8]: inactive | outcome [9]: inactive | outcome [16]: inactive | outcome [10]: inactive | Potency [18]: inactive
